In the supplement of paper PMC13380429:
Values without a mark were called inactive.

System: Vero E6 infected with SARS-CoV-2
Experiment: inhibition of SARS-CoV-2 cytopathic effect; higher = more antiviral protection, active = above 15
Conditions: 48 h

SMILES	inhibition of SARS-CoV-2 cytopathic effect (1 nM) [%]	inhibition of SARS-CoV-2 cytopathic effect (8.33 nM) [%]	inhibition of SARS-CoV-2 cytopathic effect (100 nM) [%]	inhibition of SARS-CoV-2 cytopathic effect (833.33 nM) [%]	inhibition of SARS-CoV-2 cytopathic effect (10000 nM)
c1cc(OCCN2CCCCC2)cc(-c2n[nH]c3ccc(-c4nnc[nH]4)cc23)c1	-0.48	-0.97	-0.96	3.62	3.74%
NC1=NCC2c3ccccc3Cc3ccccc3N12 (stereo not given) [epinastine]	-1.87	-1.14	0.71	7.29	1.93%
N=C(N)NN=C1C=CC(=NNC(N)=S)C=C1 [ambazone]	1.75	1.52	1.46	1.18	-0.05%
CN1CC[C@@]2(C)c3cc(O)ccc3N(C)[C@@H]12 [eseroline-(-)]	0.81	0.96	2.54	3.07	6.49%
C[C@H]1O[C@@H](Oc2c(-c3cc(O)c(O)c(O)c3)oc3cc(O)cc(O)c3c2=O)[C@@H](O)[C@@H](O)[C@@H]1O [myricitrin]	0.43	-0.53	0.85	-1.02	-1.34%
CC(Cc1ccccc1)NCCC(c1ccccc1)c1ccccc1 (stereo not given) [prenylamine]	1.32	-1.92	-0.65	-1.29	23.1% (active)
N#C/C(=C1/SCC(c2ccccc2Cl)S1)n1ccnc1 (stereo not given) [lanoconazole]	0.51	2.17	4.14	0.83	0.48%
O=C(O)Cn1c(C(=O)Nc2nc(-c3ccccc3Cl)cs2)cc2ccccc21	0.3	-0.21	0.61	-0.36	-0.66%
C=C1/C(=C\C=C2/CCC[C@]3(C)[C@@H]([C@H](C)CCCC(C)C)CC[C@@H]23)C[C@@H](O)C[C@@H]1O [alfacalcidol]	2.5	-0.82	-1.14	0.53	-5.24%
Cc1ccc(/C=N/NC(=O)c2ccccc2Oc2ccccc2)o1	-1.75	-0.44	-0.55	0.13	0.97%
